According to PubChem BioAssay (EPA / NIEHS):
Several values for one entry are separate records, joined by “and”; a condition that tells them apart may be missing. Identical values can stand only once. Inconclusive results are not listed. Some compounds were tested as several samples or in several runs, with calls that do not always agree. Activity calls are given as the source filed them. How the source made its calls, unless noted: active means hit-call score of the fitted dose curve at least 0.9, where 1 is the maximum; inactive means score below 0.9.

Columns and labels:
[1] = target: human RAR-related Orphan Receptor beta (RORb), RORB (gene 6096) (UniProt Q92753); experiment: ATG_RORb_TRANS: Attagene TRANS-FACTORIAL HepG2 Assay for human RAR-related Orphan Receptor beta (RORb) (AID 2283010; active means hit-call score of the fitted dose curve at least 0.9, where 1 is the maximum)
Summary of the method: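 Transfect HepG2 with multiple GAL4-UAS reporter transcription units; dose chemicals for 24 h; isolate RNA, reverse-transcribe and PCR-amplify reporter sequences; label, digest and resolve fragments by capillary electrophoresis; fit increases relative to DMSO.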

[2] = target: human RAR-related Orphan Receptor gamma (RORg), RORC (gene 6097) (UniProt P51449); experiment: ATG_RORg_TRANS: Attagene TRANS-FACTORIAL HepG2 Assay for human RAR-related Orphan Receptor gamma (RORg) (AID 2283011; active means hit-call score of the fitted dose curve at least 0.9, where 1 is the maximum)
Summary of the method: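 Transient MRTU transfection of HepG2 (TRANS format, exogenous NR-Gal4 chimera). 24 h dosing. Total RNA → oligo(dT) RT → PCR → 6-FAM labelling → HpaI cut → CE. Gain vs DMSO.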

[3] = target: Retinoic acid receptor RXR-alpha (Homo sapiens) (UniProt P19793); experiment: ATG_RXRa_TRANS: Attagene TRANS-FACTORIAL HepG2 Assay for human Retinoid X Receptor alpha (RXRa) (AID 2283012; active means hit-call score of the fitted dose curve at least 0.9, where 1 is the maximum)
Summary of the method: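 Measures exogenous chimeric NR-GAL4 activity in transfected HepG2 liver cells after 24 h of dosing. Induced reporter mRNA was detected by RT-PCR with capillary electrophoresis, and gain of signal was analysed against DMSO.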

[4] = target: human Retinoid X Receptor beta (RXRb), RXRB (gene 6257) (UniProt P28702); experiment: ATG_RXRb_TRANS: Attagene TRANS-FACTORIAL HepG2 Assay for human Retinoid X Receptor beta (RXRb) (AID 2283013; active means hit-call score of the fitted dose curve at least 0.9, where 1 is the maximum)
Summary of the method: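 Chimeric receptor-Gal4 activity was assessed in transiently transfected human HepG2 cells after 24 h exposure. Transcripts from GAL4-UAS reporters were quantified by fluorescent RT-PCR and capillary electrophoresis, with DMSO as negative control and baseline.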

[5] = read-out: E-selectin (Homo sapiens) (UniProt P16581); experiment: BSK_3C_Eselectin: BioMAP Diversity Plus: 3C Assay for Eselectin Biomarker Activity (AID 2283015); details: primary human endothelial cells (HUVEC); actives raise or lower the signal
Summary of the method: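 HUVEC, 3C stimulation; compound exposure 24 h; E-selectin by ELISA; gain- or loss-of-signal fitted bidirectionally vs DMSO baseline.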

[6] = read-out: Interleukin-1 alpha (IL1a), IL1A (gene 3552); experiment: BSK_BE3C_IL1a: BioMAP Diversity Plus: BE3C Assay for Interleukin-1 alpha (IL1a) Biomarker Activity (AID 2283016); details: primary human bronchial epithelial cells; actives raise or lower the signal
Summary of the method: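 Signal from IL-1a ELISA, taken 24 h after chemical dosing of human bronchial epithelial cells, is compared with DMSO as baseline using bidirectional curve fitting.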

[7] = read-out: Monocyte Chemoattractant Protein-1 (MCP1), CCL2 (gene 6347); experiment: BSK_3C_MCP1: BioMAP Diversity Plus: 3C Assay for Monocyte Chemoattractant Protein-1 (MCP1) Biomarker Activity (AID 2283017); details: primary human endothelial cells (HUVEC); actives raise or lower the signal
Summary of the method: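 HUVEC, 3C system; 24 h chemical exposure; MCP-1 by ELISA; bidirectional curve fit vs DMSO baseline.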

[8] = read-out: Monocyte Chemoattractant Protein-1 (MCP1), CCL2 (gene 6347); experiment: BSK_4H_MCP1: BioMAP Diversity Plus: 4H Assay for Monocyte Chemoattractant Protein-1 (MCP1) Biomarker Activity (AID 2283018); details: primary human endothelial cells (HUVEC); actives raise or lower the signal
Summary of the method: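 Endothelial cells from umbilical vein were treated with test chemical, then after 24 h MCP-1 levels were quantified by ELISA; endpoint values came from bidirectional fitting with DMSO as baseline of activity.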

[9] = read-out: Human Leukocyte Antigen - DR isotype (HLADR), HLA-DRA (gene 3122); experiment: BSK_3C_HLADR: BioMAP Diversity Plus: 3C Assay for Human Leukocyte Antigen - DR isotype (HLADR) Biomarker Activity (AID 2283019); details: primary human endothelial cells (HUVEC); actives raise or lower the signal
Summary of the method: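 HUVEC, 3C stimulation, 24 h post-dose; HLA-DR by ELISA; bidirectional curve fit vs DMSO baseline; gain or loss of signal scored.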

[10] = read-out: Interleukin-8 (IL8), CXCL8 (gene 3576); experiment: BSK_3C_IL8: BioMAP Diversity Plus: 3C Assay for Interleukin-8 (IL8) Biomarker Activity (AID 2283020); details: primary human endothelial cells (HUVEC); actives raise or lower the signal
Summary of the method: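 Endothelial primary cells of human umbilical vein origin are dosed with chemical; after 24 h the IL-8 biomarker is measured by ELISA, and concentration–response is fitted in both directions versus DMSO.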

[11] = read-out: Monokine induced gamma interferon (MIG), CXCL9 (gene 4283); experiment: BSK_3C_MIG: BioMAP Diversity Plus: 3C Assay for Monokine induced gamma interferon (MIG) Biomarker Activity (AID 2283021); details: primary human endothelial cells (HUVEC); actives raise or lower the signal;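 on AC50: MIG protein level measured by immunoassay in the treated endothelial cultures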
Summary of the method: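 Endothelial primary cells (human umbilical vein) are dosed with test chemical in the 3C system. MIG levels are measured by ELISA at 24 h and fitted in both directions relative to DMSO.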

[12] = target: human Vitamin D Receptor (VDR), VDR (gene 7421) (UniProt P11473); experiment: ATG_VDR_TRANS: Attagene TRANS-FACTORIAL HepG2 Assay for human Vitamin D Receptor (VDR) (AID 2283022; active means hit-call score of the fitted dose curve at least 0.9, where 1 is the maximum)
Summary of the method: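 RT-PCR/capillary electrophoresis read-out of reporter mRNA induction in transiently transfected HepG2; 24 h dosing; chimeric NR-Gal4 (TRANS format); gain-of-signal fit against DMSO baseline.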

[13] = BSK_3C_SRB: Viability Assessment in the BioMAP Diversity Plus: 3C Assay (AID 2283023); details: primary human endothelial cells (HUVEC);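 further: fitted both ways against DMSO so a hit may be signal rise or drop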
Summary of the method: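 HUVEC, 24 h post-dose; 10% TCA fix, 0.1% SRB stain, A560 nm. Bidirectional curve fit vs DMSO negative control.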

[14] = read-out: Matrix Metallopeptidase 1 (MMP1), MMP1 (gene 4312); experiment: BSK_BE3C_MMP1: BioMAP Diversity Plus: BE3C Assay for Matrix Metallopeptidase 1 (MMP1) Biomarker Activity (AID 2283024); details: primary human bronchial epithelial cells; actives raise or lower the signal
Summary of the method: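 MMP1 signal, measured by ELISA after a 24 h chemical exposure of human primary bronchial epithelial cells, is analysed with bidirectional fitting using DMSO as negative control.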

[15] = BSK_4H_SRB: Viability Assessment in the BioMAP Diversity Plus: 4H Assay (AID 2283027); details: primary human endothelial cells (HUVEC);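 further: cells exposed to compound for 24 h before staining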;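 on AC50: curves fitted both ways versus DMSO so AC50 may be loss or gain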
Summary of the method: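 Cytotoxicity readout: sulforhodamine B (0.1%) staining of total protein after 10% TCA fixation, measured at 560 nm in human umbilical vein endothelium at 24 h. DMSO set the baseline; fitting was bidirectional.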

[16] = read-out: Thrombomodulin, THBD (gene 7056); experiment: BSK_3C_Thrombomodulin: BioMAP Diversity Plus: 3C Assay for Thrombomodulin Biomarker Activity (AID 2283029); details: primary human endothelial cells (HUVEC); actives raise or lower the signal
Summary of the method: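 Endothelial cells from umbilical vein are dosed with test chemical and incubated 24 h. Thrombomodulin is then quantified by ELISA, with DMSO serving as negative control and activity baseline.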

[17] = target: human Thyroid Receptor alpha (THRa1), THRA (gene 7067) (UniProt P10827); experiment: ATG_THRa1_TRANS: Attagene TRANS-FACTORIAL HepG2 Assay for human Thyroid Receptor alpha (THRa1) (AID 2283014; active means hit-call score of the fitted dose curve at least 0.9, where 1 is the maximum)
Summary of the method: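 Transient HepG2 transfection, NR-Gal4 chimera driving GAL4-UAS reporters; 24 h compound exposure; total RNA, oligo(dT) RT, PCR, fluorescent primer extension, capillary electrophoresis. Upward direction vs DMSO control.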

[18] = read-out: Pselectin, SELP (gene 6403); experiment: BSK_4H_Pselectin: BioMAP Diversity Plus: 4H Assay for Pselectin Biomarker Activity (AID 2283026); details: primary human endothelial cells (HUVEC); actives raise or lower the signal
Summary of the method: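 Endothelial primary cells (human umbilical vein) are dosed, incubated 24 h, and assayed for surface P-selectin by ELISA; responses in either direction are fitted relative to the DMSO negative control.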

[19] = BSK_BE3C_SRB: Viability Assessment in the BioMAP Diversity Plus: BE3C Assay (AID 2283028); details: primary human bronchial epithelial cells;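 on AC50: fitted both ways so AC50 may mark signal gain or loss versus DMSO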
Summary of the method: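 Primary human bronchial epithelium; chemical dosing, 24 h; 10% TCA fix, 0.1% SRB stain, A560; bidirectional fit vs DMSO baseline.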

[20] = BSK_3C_Vis: BioMAP Diversity Plus: 3C Assay for Morphology Visualization (AID 2283025); details: primary human endothelial cells (HUVEC);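 further: fitted both ways so gain or loss versus DMSO counts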
Summary of the method: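 Morphology read by light microscopy serves as a background control for the multiplexed 3C assay in human umbilical vein endothelial cells, taken 24 h after dosing, with DMSO as the negative control and bidirectional curve fitting.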

Measured: AC50

human Retinoid X Receptor beta (RXRb), RXRB (gene 6257), sequence (P28702 whole entry, looked up, the tested form may be a part): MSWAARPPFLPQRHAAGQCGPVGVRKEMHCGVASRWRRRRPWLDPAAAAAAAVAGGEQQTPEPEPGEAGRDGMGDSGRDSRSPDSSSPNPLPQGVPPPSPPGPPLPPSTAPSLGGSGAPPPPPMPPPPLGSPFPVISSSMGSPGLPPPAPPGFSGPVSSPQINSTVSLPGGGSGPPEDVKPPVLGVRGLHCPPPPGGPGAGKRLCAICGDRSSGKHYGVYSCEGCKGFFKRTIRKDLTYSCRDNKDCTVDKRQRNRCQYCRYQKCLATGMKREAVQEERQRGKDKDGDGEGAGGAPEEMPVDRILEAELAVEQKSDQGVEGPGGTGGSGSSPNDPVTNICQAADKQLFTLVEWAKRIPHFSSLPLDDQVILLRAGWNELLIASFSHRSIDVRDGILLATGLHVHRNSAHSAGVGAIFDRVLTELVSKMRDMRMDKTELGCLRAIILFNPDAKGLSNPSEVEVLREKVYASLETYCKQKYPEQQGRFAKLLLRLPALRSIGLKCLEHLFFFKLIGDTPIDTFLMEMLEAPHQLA
human Vitamin D Receptor (VDR), VDR (gene 7421), sequence (P11473 whole entry, looked up, the tested form may be a part): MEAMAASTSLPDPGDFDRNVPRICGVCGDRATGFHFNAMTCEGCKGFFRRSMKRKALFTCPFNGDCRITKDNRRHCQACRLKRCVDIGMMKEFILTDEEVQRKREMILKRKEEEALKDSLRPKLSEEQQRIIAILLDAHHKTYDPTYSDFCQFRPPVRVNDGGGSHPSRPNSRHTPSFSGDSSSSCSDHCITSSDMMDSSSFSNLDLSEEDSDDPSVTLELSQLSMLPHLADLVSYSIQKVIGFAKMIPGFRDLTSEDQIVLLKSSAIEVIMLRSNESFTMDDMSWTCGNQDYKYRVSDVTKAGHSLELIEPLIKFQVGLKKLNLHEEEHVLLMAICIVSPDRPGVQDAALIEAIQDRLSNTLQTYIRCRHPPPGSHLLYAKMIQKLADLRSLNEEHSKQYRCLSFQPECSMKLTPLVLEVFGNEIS
Retinoic acid receptor RXR-alpha (Homo sapiens), sequence (P19793 whole entry, looked up, the tested form may be a part): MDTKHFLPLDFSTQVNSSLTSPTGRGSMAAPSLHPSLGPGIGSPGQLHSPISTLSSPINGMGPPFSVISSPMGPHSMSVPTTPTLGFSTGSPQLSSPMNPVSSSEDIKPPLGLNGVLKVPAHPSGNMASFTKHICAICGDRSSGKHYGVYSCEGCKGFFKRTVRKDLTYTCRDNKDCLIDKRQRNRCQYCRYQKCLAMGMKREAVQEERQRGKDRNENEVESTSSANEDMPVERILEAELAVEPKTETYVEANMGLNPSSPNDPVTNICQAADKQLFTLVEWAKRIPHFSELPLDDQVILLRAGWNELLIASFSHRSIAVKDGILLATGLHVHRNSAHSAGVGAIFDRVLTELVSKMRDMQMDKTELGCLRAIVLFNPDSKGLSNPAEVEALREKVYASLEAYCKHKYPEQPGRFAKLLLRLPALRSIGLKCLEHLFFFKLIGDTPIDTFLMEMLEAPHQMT
human RAR-related Orphan Receptor gamma (RORg), RORC (gene 6097), sequence (P51449 whole entry, looked up, the tested form may be a part): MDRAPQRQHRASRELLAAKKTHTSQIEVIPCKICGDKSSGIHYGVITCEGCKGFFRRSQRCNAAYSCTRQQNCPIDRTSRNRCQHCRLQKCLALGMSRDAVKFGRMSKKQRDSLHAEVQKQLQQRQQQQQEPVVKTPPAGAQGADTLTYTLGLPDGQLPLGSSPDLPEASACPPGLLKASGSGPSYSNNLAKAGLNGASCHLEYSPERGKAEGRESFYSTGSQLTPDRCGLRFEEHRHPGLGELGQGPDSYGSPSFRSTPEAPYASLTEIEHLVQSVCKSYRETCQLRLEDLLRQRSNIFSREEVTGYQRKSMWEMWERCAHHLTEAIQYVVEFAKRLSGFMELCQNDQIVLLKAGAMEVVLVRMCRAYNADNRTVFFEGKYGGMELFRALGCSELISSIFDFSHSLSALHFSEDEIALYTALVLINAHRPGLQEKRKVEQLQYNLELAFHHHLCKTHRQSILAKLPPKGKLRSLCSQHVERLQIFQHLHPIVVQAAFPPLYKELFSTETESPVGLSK
human Thyroid Receptor alpha (THRa1), THRA (gene 7067), sequence (P10827 whole entry, looked up, the tested form may be a part): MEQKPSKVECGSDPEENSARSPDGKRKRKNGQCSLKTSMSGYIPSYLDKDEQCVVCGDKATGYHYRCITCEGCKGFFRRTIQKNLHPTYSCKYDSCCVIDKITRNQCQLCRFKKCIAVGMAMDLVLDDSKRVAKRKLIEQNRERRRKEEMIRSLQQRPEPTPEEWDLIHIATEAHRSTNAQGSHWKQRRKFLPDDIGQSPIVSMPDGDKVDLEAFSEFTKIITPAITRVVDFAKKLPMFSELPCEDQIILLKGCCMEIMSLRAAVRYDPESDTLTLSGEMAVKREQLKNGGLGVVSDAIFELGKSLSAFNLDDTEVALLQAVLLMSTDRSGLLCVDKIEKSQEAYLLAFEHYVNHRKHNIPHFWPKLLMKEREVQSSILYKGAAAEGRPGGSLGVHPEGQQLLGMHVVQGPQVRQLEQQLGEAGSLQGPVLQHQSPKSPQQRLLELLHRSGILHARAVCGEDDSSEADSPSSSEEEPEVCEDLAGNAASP
E-selectin (Homo sapiens), sequence (P16581 whole entry, looked up): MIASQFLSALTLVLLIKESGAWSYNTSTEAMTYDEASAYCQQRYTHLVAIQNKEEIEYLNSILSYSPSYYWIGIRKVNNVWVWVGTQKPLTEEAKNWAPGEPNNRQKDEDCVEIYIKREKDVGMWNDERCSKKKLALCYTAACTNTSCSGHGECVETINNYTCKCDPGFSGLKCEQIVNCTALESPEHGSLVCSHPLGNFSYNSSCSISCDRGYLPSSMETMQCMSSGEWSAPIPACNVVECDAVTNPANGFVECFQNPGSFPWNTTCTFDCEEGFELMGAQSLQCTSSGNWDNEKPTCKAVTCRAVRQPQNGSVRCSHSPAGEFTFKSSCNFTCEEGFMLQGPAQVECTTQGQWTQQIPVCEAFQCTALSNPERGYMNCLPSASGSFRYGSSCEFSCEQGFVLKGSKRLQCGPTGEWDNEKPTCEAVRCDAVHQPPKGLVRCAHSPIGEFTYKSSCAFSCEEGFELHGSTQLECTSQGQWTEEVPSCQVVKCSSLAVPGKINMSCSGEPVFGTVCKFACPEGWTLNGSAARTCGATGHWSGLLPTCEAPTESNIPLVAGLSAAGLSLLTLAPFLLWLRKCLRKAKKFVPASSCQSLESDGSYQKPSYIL
human RAR-related Orphan Receptor beta (RORb), RORB (gene 6096), sequence (Q92753 whole entry, looked up, the tested form may be a part): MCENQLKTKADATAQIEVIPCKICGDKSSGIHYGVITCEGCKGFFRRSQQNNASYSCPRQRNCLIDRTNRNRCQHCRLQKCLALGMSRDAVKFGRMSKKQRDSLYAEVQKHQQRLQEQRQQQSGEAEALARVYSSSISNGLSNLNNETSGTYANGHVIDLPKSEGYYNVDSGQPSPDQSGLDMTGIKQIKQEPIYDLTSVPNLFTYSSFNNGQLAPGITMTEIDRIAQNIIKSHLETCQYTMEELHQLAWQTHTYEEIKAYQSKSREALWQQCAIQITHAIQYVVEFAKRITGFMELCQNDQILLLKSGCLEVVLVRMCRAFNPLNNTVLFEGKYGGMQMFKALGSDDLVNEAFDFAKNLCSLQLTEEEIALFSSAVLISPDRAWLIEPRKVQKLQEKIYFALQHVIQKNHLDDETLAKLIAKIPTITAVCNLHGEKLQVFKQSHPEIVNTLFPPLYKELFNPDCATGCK

Clc1ccc(Cl)cc1
not listed: [17] | [18] | [19] | [20]
inactive: all other assays above

C[C@]12CCC(=O)C=C1CC[C@@H]1[C@@H]2CC[C@@]2(C)[C@H]1CC[C@]2(C)O
active: [13] 28.3 µM | [14] 9.79 µM
not listed: [19] | [20]
inactive: all other assays above

Cc1cc(-c2ccc(N)c(C)c2)ccc1N
not listed: [1] | [18] | [19]
inactive: all other assays above

O=C(NC(=O)c1cc(F)c(F)cc1Cl)Nc1cc(F)ccc1N1CCC(C(=O)O)CC1
not listed: [3] | [4] | [12] | [17] | [19]
inactive: all other assays above

CCCCCCCCCc1ccc(O)cc1
active: [5] 14.3 µM | [6] 17.3 µM | [7] 14.6 µM | [8] 12.3 µM | [9] 14.1 µM | [10] 15.5 µM | [11] 16.4 µM | [13] 15.5 µM | [14] 16.7 µM | [18] 12.5 µM | [15] 14.9 µM
inactive: [1] | [3] | [17] | [12] | [16]

Oc1ccc(C(c2ccc(O)cc2)(C(F)(F)F)C(F)(F)F)cc1
inactive: [1] | [3] | [17] | [12]
active: [4] 5 µM [middle of 4 runs] | [5] 30.1 µM | [6] 30.8 µM | [7] 19.9 µM | [8] 14 µM | [9] 18.5 µM | [10] 18.8 µM | [11] 34.9 µM | [13] 16.2 µM | [14] 34 µM | [15] 28 µM | [19] 37.2 µM | [16] 21.3 µM

ClC1=C(Cl)[C@]2(Cl)[C@@H]3[C@@H]4C[C@@H]([C@H]5O[C@@H]45)[C@@H]3[C@@]1(Cl)C2(Cl)Cl
active: [4] 24.4 µM | [9] 20 µM | [13] 12.5 µM | [20] 13.7 µM
not listed: [2] | [8] | [17] | [18] | [19]
inactive: all other assays above

CCC(C)(c1ccc(O)cc1)c1ccc(O)cc1
active: [4] 9.02 µM and 17.8 µM and 19.6 µM | [7] 20 µM | [8] 10.7 µM | [9] 24.7 µM | [10] 22.9 µM | [13] 30 µM | [14] 20 µM | [15] 24.3 µM
inactive: [1] | [2] | [3] | [4] | [17] | [5] | [6] | [11] | [16]

Cc1cc2c3c(c1)C(c1ccccc1)=N[C@@H](NC(=O)c1ccncc1)C(=O)N3CC2
not listed: [4] | [17] | [18] | [20]
inactive: all other assays above

CC(C)C(=O)OCC(C)(C)C(OC(=O)C(C)C)C(C)C (stereo unspecified)
not listed: [1] | [3] | [12] | [17] | [18] | [19]
inactive: all other assays above

O=S(=O)(O)C(F)(F)C(F)(F)C(F)(F)C(F)(F)F
not listed: [1] | [4] | [18]
inactive: all other assays above

N#Cc1ccc(N(CC(N)=O)CC(F)(F)F)cc1C(F)(F)F
not listed: [1] | [4] | [12] | [17] | [19] | [20]
inactive: all other assays above
